# Results: PubChem BioAssay (NCATS)
# Records with an inconclusive call do not appear. Where a call stands in place of a potency, no number is given. Unmarked numbers belong to inactive results. The source made the active and inactive calls. Calls come from the whole dose curve; as a rule, active = well fitted inhibition curve with a large enough effect; inconclusive = small, poorly fitted or top-dose-only effect; inactive = flat fitted curve, though single readings scatter.
# Legend:
# [1] = qHTS profiling for inhibitors of Plasmodium falciparum proliferation (AID 504749); for all read-outs here: nearly all actives have a fitted effect of over 60% in size; conditions: P. falciparum in erythrocytes, SYBR Green DNA, 72 h; for activity, negative = inhibition: at 28.7 µM (top of the series)
# How it was run: (§1)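 Three-day growth assay of blood-stage parasites in erythrocytes (0.3% parasitemia, 2.5% hematocrit) at 37 C, 5% CO2, quantified by SYBR Green DNA staining after overnight detergent lysis.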
# [2] = system: 3D7; assay: as above; conditions: P. falciparum in erythrocytes, SYBR Green DNA, 72 h; series mostly up to 28.7 µM
# How it was run: as §1
# [3] = system: 7G8; assay: as above; conditions: P. falciparum in erythrocytes, SYBR Green DNA, 72 h; series mostly up to 28.7 µM
# How it was run: as §1
# [4] = system: AA1029; assay: as above; conditions: P. falciparum in erythrocytes, SYBR Green DNA, 72 h; series mostly up to 28.7 µM
# How it was run: as §1
# [5] = system: AS120; assay: as above; conditions: P. falciparum in erythrocytes, SYBR Green DNA, 72 h; series mostly up to 28.7 µM
# How it was run: as §1
# [6] = system: ATS189; assay: as above; conditions: P. falciparum in erythrocytes, SYBR Green DNA, 72 h; series mostly up to 28.7 µM
# How it was run: as §1
# [7] = system: ATS95; assay: as above; conditions: P. falciparum in erythrocytes, SYBR Green DNA, 72 h; series mostly up to 28.7 µM
# How it was run: as §1
# [8] = system: C2A; assay: as above; conditions: P. falciparum in erythrocytes, SYBR Green DNA, 72 h; series mostly up to 28.7 µM
# How it was run: as §1
# [9] = system: CP185; assay: as above; conditions: P. falciparum in erythrocytes, SYBR Green DNA, 72 h; series mostly up to 28.7 µM
# How it was run: as §1
# [10] = system: CP191; assay: as above; conditions: P. falciparum in erythrocytes, SYBR Green DNA, 72 h; series mostly up to 28.7 µM
# How it was run: as §1
# [11] = system: CP192; assay: as above; conditions: P. falciparum in erythrocytes, SYBR Green DNA, 72 h; series mostly up to 28.7 µM
# How it was run: as §1
# [12] = system: CP194; assay: as above; conditions: P. falciparum in erythrocytes, SYBR Green DNA, 72 h; series mostly up to 28.7 µM
# How it was run: as §1
# [13] = system: CP201; assay: as above; conditions: P. falciparum in erythrocytes, SYBR Green DNA, 72 h; series mostly up to 28.7 µM
# How it was run: as §1
# [14] = system: CP203; assay: as above; conditions: P. falciparum in erythrocytes, SYBR Green DNA, 72 h; series mostly up to 28.7 µM
# How it was run: as §1
# [15] = system: CP211; assay: as above; conditions: P. falciparum in erythrocytes, SYBR Green DNA, 72 h; series mostly up to 28.7 µM
# How it was run: as §1
# [16] = system: CP215; assay: as above; conditions: P. falciparum in erythrocytes, SYBR Green DNA, 72 h; series mostly up to 28.7 µM
# How it was run: as §1
# [17] = system: CP217; assay: as above; conditions: P. falciparum in erythrocytes, SYBR Green DNA, 72 h; series mostly up to 28.7 µM
# How it was run: as §1
# [18] = system: CP237; assay: as above; conditions: P. falciparum in erythrocytes, SYBR Green DNA, 72 h; series mostly up to 28.7 µM
# How it was run: as §1
# [19] = system: CP238; assay: as above; conditions: P. falciparum in erythrocytes, SYBR Green DNA, 72 h; series mostly up to 28.7 µM
# How it was run: as §1
# [20] = system: CP247; assay: as above; conditions: P. falciparum in erythrocytes, SYBR Green DNA, 72 h; series mostly up to 28.7 µM
# How it was run: as §1
# Potency is the fitted concentration of half-maximal effect.
smiles,measurement,setting,value
CC(C)(C)c1ccc2c(S(=O)(=O)O)c(C(C)(C)C)ccc2c1,"activity, negative = inhibition",[1]; parasite line A,16.3%
same,"activity, negative = inhibition",[1]; parasite line B,12.2%
same,Potency,[2],inactive
same,Potency,[3],inactive
same,Potency,[4],inactive
same,Potency,[5],inactive
same,Potency,[6],inactive
same,Potency,[7],inactive
same,Potency,[8],inactive
same,Potency,[9],inactive
same,Potency,[10],inactive
same,Potency,[11],inactive
same,Potency,[12],inactive
same,Potency,[13],inactive
same,Potency,[14],inactive
same,Potency,[15],inactive
same,Potency,[16],inactive
same,Potency,[17],inactive
same,Potency,[18],inactive
same,Potency,[19],inactive
same,Potency,[20],inactive
CC(C)(C)CC(C)(C)c1cc(Cc2cc(C(C)(C)CC(C)(C)C)cc(-n3nc4ccccc4n3)c2O)c(O)c(-n2nc3ccccc3n2)c1,"activity, negative = inhibition",[1]; parasite line A,10.8%
same,"activity, negative = inhibition",[1]; parasite line B,2.7%
same,Potency,[2],inactive
same,Potency,[3],inactive
same,Potency,[4],inactive
same,Potency,[5],inactive
same,Potency,[6],inactive
same,Potency,[7],inactive
same,Potency,[8],inactive
same,Potency,[9],inactive
same,Potency,[10],inactive
same,Potency,[11],inactive
same,Potency,[12],inactive
same,Potency,[13],inactive
same,Potency,[14],inactive
same,Potency,[15],inactive
same,Potency,[16],inactive
same,Potency,[17],inactive
same,Potency,[18],inactive
same,Potency,[19],inactive
same,Potency,[20],inactive
O=C1[O][Bi][O]c2ccccc21,"activity, negative = inhibition",[1]; parasite line A,7.71%
same,"activity, negative = inhibition",[1]; parasite line B,1.44%
same,Potency,[2],inactive
same,Potency,[3],inactive
same,Potency,[4],inactive
same,Potency,[5],inactive
same,Potency,[6],inactive
same,Potency,[7],inactive
same,Potency,[8],inactive
same,Potency,[9],inactive
same,Potency,[10],inactive
same,Potency,[11],inactive
same,Potency,[12],inactive
same,Potency,[13],inactive
same,Potency,[14],inactive
same,Potency,[15],inactive
same,Potency,[16],inactive
same,Potency,[17],inactive
same,Potency,[18],inactive
same,Potency,[19],inactive
same,Potency,[20],inactive
CN1c2c(nc(N)[nH]c2=O)NCC1CNc1ccc(C(=O)NC(CCC(=O)O)C(=O)O)cc1 (configuration not stated),"activity, negative = inhibition",[1]; parasite line A,2.92%
same,"activity, negative = inhibition",[1]; parasite line B,-8.81%
same,Potency,[2],inactive
same,Potency,[3],inactive
same,Potency,[4],inactive
same,Potency,[5],inactive
same,Potency,[6],inactive
same,Potency,[7],inactive
same,Potency,[8],inactive
same,Potency,[9],inactive
same,Potency,[10],inactive
same,Potency,[11],inactive
same,Potency,[12],inactive
same,Potency,[13],inactive
same,Potency,[14],inactive
same,Potency,[15],inactive
same,Potency,[16],inactive
same,Potency,[17],inactive
same,Potency,[18],inactive
same,Potency,[19],inactive
same,Potency,[20],inactive
CC(C)(COP(=O)(O)OP(=O)(O)OC[C@H]1O[C@@H](n2cnc3c(N)ncnc32)[C@H](O)[C@@H]1OP(=O)(O)O)C(O)C(=O)NCCC(=O)NCCS (some centres not stated),"activity, negative = inhibition",[1]; parasite line A,7.03%
same,"activity, negative = inhibition",[1]; parasite line B,2.39%
same,Potency,[2],inactive
same,Potency,[3],inactive
same,Potency,[4],inactive
same,Potency,[5],inactive
same,Potency,[6],inactive
same,Potency,[7],inactive
same,Potency,[8],inactive
same,Potency,[9],inactive
same,Potency,[10],inactive
same,Potency,[11],inactive
same,Potency,[12],inactive
same,Potency,[13],inactive
same,Potency,[14],inactive
same,Potency,[15],inactive
same,Potency,[16],inactive
same,Potency,[17],inactive
same,Potency,[18],inactive
same,Potency,[19],inactive
same,Potency,[20],inactive
CCCCCCOC(=O)c1cccnc1,"activity, negative = inhibition",[1]; parasite line A,6.05%
same,"activity, negative = inhibition",[1]; parasite line B,-29.8%
same,Potency,[2],inactive
same,Potency,[3],inactive
same,Potency,[4],inactive
same,Potency,[5],inactive
same,Potency,[6],inactive
same,Potency,[7],inactive
same,Potency,[8],inactive
same,Potency,[9],inactive
same,Potency,[10],inactive
same,Potency,[11],inactive
same,Potency,[12],inactive
same,Potency,[13],inactive
same,Potency,[14],inactive
same,Potency,[15],inactive
same,Potency,[16],inactive
same,Potency,[17],inactive
same,Potency,[18],inactive
same,Potency,[19],inactive
same,Potency,[20],inactive
COc1ccc2c(c1)OC(C)(C)C(c1ccccc1)C2c1ccc(OCCN2CCCC2)cc1 (configuration not stated),Potency,[1]; parasite line A,2.24 µM (active)
same,Potency,[1]; parasite line B,3.98 µM (active)
same,Potency,[2],3.16 µM (active)
same,Potency,[3],2.82 µM (active)
same,Potency,[4],3.55 µM (active)
same,Potency,[5],3.16 µM (active)
same,Potency,[6],3.55 µM (active)
same,Potency,[7],5.01 µM (active)
same,Potency,[8],4.47 µM (active)
same,Potency,[9],3.98 µM (active)
same,Potency,[10],2.51 µM (active)
same,Potency,[11],10.7 µM (active)
same,Potency,[12],6.75 µM (active)
same,Potency,[13],5.36 µM (active)
same,Potency,[14],12 µM (active)
same,Potency,[15],10.7 µM (active)
same,Potency,[16],9.53 µM (active)
same,Potency,[17],3.16 µM (active)
same,Potency,[18],3.98 µM (active)
same,Potency,[19],11.2 µM (active)
same,Potency,[20],2.51 µM (active)
COc1cc(S(C)=O)ccc1-c1nc2ncccc2[nH]1 (configuration not stated),"activity, negative = inhibition",[1]; parasite line A,6.38%
same,"activity, negative = inhibition",[1]; parasite line B,-9.68%
same,Potency,[2],inactive
same,Potency,[3],inactive
same,Potency,[4],inactive
same,Potency,[5],inactive
same,Potency,[6],inactive
same,Potency,[7],inactive
same,Potency,[8],inactive
same,Potency,[9],inactive
same,Potency,[10],inactive
same,Potency,[11],inactive
same,Potency,[12],inactive
same,Potency,[13],inactive
same,Potency,[14],inactive
same,Potency,[15],inactive
same,Potency,[16],inactive
same,Potency,[17],inactive
same,Potency,[18],inactive
same,Potency,[19],inactive
same,Potency,[20],inactive
CNC(=O)OCc1cccc(COC(=O)NC)n1,"activity, negative = inhibition",[1]; parasite line A,3.63%
same,"activity, negative = inhibition",[1]; parasite line B,1.01%
same,Potency,[2],inactive
same,Potency,[3],inactive
same,Potency,[4],inactive
same,Potency,[5],inactive
same,Potency,[6],inactive
same,Potency,[7],inactive
same,Potency,[8],inactive
same,Potency,[9],inactive
same,Potency,[10],inactive
same,Potency,[11],inactive
same,Potency,[12],inactive
same,Potency,[13],inactive
same,Potency,[14],inactive
same,Potency,[15],inactive
same,Potency,[16],inactive
same,Potency,[17],inactive
same,Potency,[18],inactive
same,Potency,[19],inactive
same,Potency,[20],inactive
FC(F)(F)COCC(F)(F)F,"activity, negative = inhibition",[1]; parasite line A,12.5%
same,"activity, negative = inhibition",[1]; parasite line B,-2.69%
same,Potency,[2],inactive
same,Potency,[3],inactive
same,Potency,[4],inactive
same,Potency,[5],inactive
same,Potency,[6],inactive
same,Potency,[7],inactive
same,Potency,[8],inactive
same,Potency,[9],inactive
same,Potency,[10],inactive
same,Potency,[11],inactive
same,Potency,[12],inactive
same,Potency,[13],inactive
same,Potency,[14],inactive
same,Potency,[15],inactive
same,Potency,[16],inactive
same,Potency,[17],inactive
same,Potency,[18],inactive
same,Potency,[19],inactive
same,Potency,[20],inactive
Cc1nc(NS(=O)(=O)c2ccc(N)cc2)nc(C)c1Br,"activity, negative = inhibition",[1]; parasite line A,7.52%
same,"activity, negative = inhibition",[1]; parasite line B,-0.222%
same,Potency,[2],inactive
same,Potency,[3],inactive
same,Potency,[4],inactive
same,Potency,[5],inactive
same,Potency,[6],inactive
same,Potency,[7],inactive
same,Potency,[8],inactive
same,Potency,[9],inactive
same,Potency,[10],inactive
same,Potency,[11],inactive
same,Potency,[12],inactive
same,Potency,[13],inactive
same,Potency,[14],inactive
same,Potency,[15],inactive
same,Potency,[16],inactive
same,Potency,[17],inactive
same,Potency,[18],inactive
same,Potency,[19],inactive
same,Potency,[20],inactive
CC(CC=O)CCCC(C)(C)O (configuration not stated),"activity, negative = inhibition",[1]; parasite line A,15.9%
same,"activity, negative = inhibition",[1]; parasite line B,2.33%
same,Potency,[2],inactive
same,Potency,[3],inactive
same,Potency,[4],inactive
same,Potency,[5],inactive
same,Potency,[6],inactive
same,Potency,[7],inactive
same,Potency,[8],inactive
same,Potency,[9],inactive
same,Potency,[10],inactive
same,Potency,[11],inactive
same,Potency,[12],inactive
same,Potency,[13],inactive
same,Potency,[14],inactive
same,Potency,[15],inactive
same,Potency,[16],inactive
same,Potency,[17],inactive
same,Potency,[18],inactive
same,Potency,[19],inactive
same,Potency,[20],inactive
